Screening results from PubChem BioAssay.
Only some compounds are listed: those with a hit (about 19% of all), similar ones and a draw of the others.
Shiga inhibitor – blocks Shiga toxin action in Vero cells. Vero cells, Shiga toxin protein synthesis inhibition reporter. inhibition, % at 38.7 µM. 9.2% of 290,000 active; in the data active = inhibition mostly above about 28%, no sharp cut-off; inactive = mostly below about 43%; also: 0% is about no effect
Pf growth 48h – inhibits P. falciparum growth in the first generation, 48 h | P. falciparum luciferase growth in erythrocytes, 48 h | Potency, µM (series often up to 28.7 µM), without a hit: at the top dose activity change, negative = inhibition, hits mostly inhibitors | 5.9% of 310,000 active; also: potency is read from the fitted curve at half-maximal effect; % is scaled to controls: 0 for no effect and ±100 for the full control effect
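First compound was added to culture medium, then infected red cells at 0.1% parasitemia and 2% hematocrit (final). After incubation at 37 C under 5% CO2, luciferase detection reagent was dispensed and light output recorded.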
LASV entry inh – Lassa virus entry inhibition | Potency, µM (top dose mostly 37.9 µM), without a hit: top-dose activity change, negative = inhibition, most hits filed as inhibitors | 1.2% of 300,000 active | AID 540256 | Lassa virus pseudotype entry inhibition, cell reporter; calls by dose curve; tested in HEK293 cells; also: potency is read from the fitted curve at half-maximal effect; % is scaled to controls: 0 for no effect and ±100 for the full control effect; nearly all actives have a fitted effect of over 50% in size
CHX counter – affects cycloheximide protein synthesis inhibition readout, counter-screen. cell reporter, cycloheximide protein synthesis inhibition counterscreen. max response, %. 12% of 300,000 active. AID 2314; in the data active = max response mostly above about 13%, no sharp cut-off; inactive = mostly below about 14%; also: read at 38.3 µM for the half of the compounds with a filed dose; 0% is about no effect
Pf growth 96h – P. falciparum growth inhibition at 96 hour, primary screen for plastid delayed-death inhibitors; Potency, µM (top dose mostly 28.7 µM), for inactives: at the top dose activity change, negative = inhibition, most hits filed as inhibitors; P. falciparum luciferase reporter growth, 96 h; 6.9% of 320,000 active; AID 504834; also: potency is read from the fitted curve at half-maximal effect; % is scaled to controls: 0 for no effect and ±100 for the full control effect
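P. falciparum expressing integrated firefly luciferase grown in erythrocytes (2% hematocrit, 0.05% parasitemia final) with compounds for 96 hours at 37 C, 5% CO2. Growth inhibition read as loss of luminescence after adding luciferase detection reagent.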
Marburg entry inh – blocks Marburg virus binding to or entry into cells; Marburg virus pseudotyped entry inhibition, cell reporter; Potency, µM (titrated, usually from 37.8 µM), inactives show top-dose activity change, negative = inhibition, actives largely listed as inhibitors; 1.8% of 300,000 active; calls by dose curve; tested in HEK293 cells; also: potency is read from the fitted curve at half-maximal effect; % is scaled to controls: 0 for no effect and ±100 for the full control effect
Active calls of the source: *; [ ] = dose if it differs, or a comment. Unless noted, calls follow the shape of the dose curve; as a rule, active = well fitted inhibition curve with a large enough effect; inconclusive = small, poorly fitted or top-dose-only effect, or another doubt; inactive = no such curve, though single readings can be large or run the other way.

`COc1ccc(C2c3[nH]c4ccccc4c3C[C@H]3C(=O)N(c4ccccc4C(=O)NCCN4CCOCC4)C(=O)N23)cc1` (stereo partly drawn) gave Shiga inhibitor 0, Pf growth 48h 13µM*, CHX counter 1 and Pf growth 96h inconclusive.
For Nc1ccccc1C=C1Cc2ccccc2C1=O the results were LASV entry inh inconclusive and Marburg entry inh 7.9µM*.
`Cc1cc(N(C)C)c(C#N)c(NCc2ccccc2)n1` gave Shiga inhibitor 22, Pf growth 48h 2%, LASV entry inh -23%, CHX counter -4, Pf growth 96h inconclusive and Marburg entry inh 4%.
For COc1ccc(C=O)cc1COc1ccccc1F the results were Shiga inhibitor -10, Pf growth 48h 23%, LASV entry inh inconclusive, CHX counter -6, Pf growth 96h 8.3µM* and Marburg entry inh inconclusive.
Screening CC1(C)CC(=O)C2=C(C1)NC(=O)NC2c1ccccc1 (stereo not drawn) returned Shiga inhibitor -5, Pf growth 48h -8%, CHX counter -1 and Pf growth 96h -8%.
`COc1ccc(/C=C/C(O)=C2/C(=O)NC3(C)CC2c2ccccc2O3)c(OC)c1OC` (stereo not drawn) gave Shiga inhibitor -17, Pf growth 48h inconclusive, CHX counter 6 and Pf growth 96h -15%.
CNc1nnc(SCC(=O)c2c(N)n(C3CC3)c(=O)[nH]c2=O)s1 was read as Pf growth 48h 1%, LASV entry inh 10%, Pf growth 96h 0% and Marburg entry inh 1%[46.1 µM].
For O=C(CN1CCN(Cc2ccccc2)CC1)Nc1cccc(C(F)(F)F)c1 the results were Shiga inhibitor -8, Pf growth 48h 2%, LASV entry inh -3%, CHX counter -3 and Marburg entry inh 17%.
Screening Cc1ccccc1-n1c(SC2CCOC2=O)nnc1-c1ccncc1 (stereo not drawn) returned Shiga inhibitor 8, Pf growth 48h 33%, LASV entry inh -24%[46.1 µM], CHX counter 11, Pf growth 96h 34% and Marburg entry inh -3%[46.1 µM].
Screening COc1cc2nc(=S)n3[nH]c(COc4ccccc4C)nc3c2cc1OC returned Shiga inhibitor -12, Pf growth 48h inconclusive, LASV entry inh 15%, CHX counter 8, Pf growth 96h -8% and Marburg entry inh 0%.
Nc1c(-c2ccccc2)cnn1-c1ccccc1 was read as Shiga inhibitor 87*, Pf growth 48h 165%, CHX counter 44* and Pf growth 96h 304%.
Screening Cn1cccc/c1=N\c1cccc[n+]1C returned Shiga inhibitor -17, Pf growth 48h inconclusive, CHX counter -1 and Pf growth 96h inconclusive.
COC(=O)C1=C(c2c(C)noc2C)C[C@@H]2CC[C@H]1N2C(=O)NCCOc1ccccc1 was read as Pf growth 48h inconclusive and Pf growth 96h 32%.
`O=C(Nc1ccc(Cl)cc1)c1ccc(Br)cc1F` gave Shiga inhibitor 86*, Pf growth 48h 125%, CHX counter 44* and Pf growth 96h 138%.
For Brc1ccc2c(c1)OCCOCCOCCOCCOCCOCCO2 the results were Shiga inhibitor -14, Pf growth 48h -10%, LASV entry inh -8%, CHX counter -3, Pf growth 96h 43% and Marburg entry inh inconclusive.
`Cc1cccc(C)c1OCC(=O)Nc1cc(Cl)ccc1-n1cncn1` gave Pf growth 48h 13µM*, LASV entry inh -1%, Pf growth 96h 13µM* and Marburg entry inh -30%.
Screening CC(=O)c1c(C)[nH]c(C(=O)OCC(=O)Nc2cccc(S(=O)(=O)N3CCCC3)c2)c1C returned Shiga inhibitor -12, Pf growth 48h 5.9µM*, LASV entry inh inconclusive, CHX counter -5, Pf growth 96h 0.83µM* and Marburg entry inh inconclusive.
Screening CC(Sc1nc2ccccc2n1C)C(=O)NC(c1ccccc1)c1ccccc1 (stereo not drawn) returned Shiga inhibitor -4, Pf growth 48h 9.3µM*, LASV entry inh 13%, CHX counter 4, Pf growth 96h 5.9µM* and Marburg entry inh inconclusive.
Cc1ccc(NC2=NC3(CCCC3)N=C(N)N2)c(C)c1 was read as Shiga inhibitor -7, Pf growth 48h inconclusive, LASV entry inh 9%[46.1 µM], CHX counter -3, Pf growth 96h 204% and Marburg entry inh inconclusive.
Screening COc1ccccc1CNC(=O)c1cccc(S(=O)(=O)N2CCN(c3ccc(F)cc3)CC2)c1 returned Pf growth 48h 10µM* and Pf growth 96h inconclusive.
For CS(=O)(=O)c1ccc2nc(NC(=O)c3ccc(Cl)cc3)sc2c1 the results were Shiga inhibitor 17, Pf growth 48h 35%, LASV entry inh 6%[46.1 µM], CHX counter 16*, Pf growth 96h inconclusive and Marburg entry inh -3%[46.1 µM].
COc1ccc(/C=C/C(=O)NC(=S)N2CCN(c3ccccn3)CC2)cc1 was read as Shiga inhibitor 56*, Pf growth 48h 7%, CHX counter 19* and Pf growth 96h 18%.
`COc1ccc(-c2nc(C)ncc2N=Nc2ccccc2)cc1` gave Shiga inhibitor 23, Pf growth 48h 9.3µM*, LASV entry inh 2%, CHX counter 20*, Pf growth 96h 3.7µM* and Marburg entry inh -15%.
C/C(=N\NC(=O)OC(C)(C)C)c1ccc(-n2ccnc2)cc1 was read as Shiga inhibitor 16, Pf growth 48h 213%, LASV entry inh 5%[46.1 µM], CHX counter 13, Pf growth 96h inconclusive and Marburg entry inh 10%[46.1 µM].
Screening COc1ccc(CN2CCN(C(=O)CCC(=O)Nc3nnc(C(F)(F)F)s3)CC2)cc1F returned Shiga inhibitor -11, Pf growth 48h -9%, CHX counter 4 and Pf growth 96h inconclusive.
Cc1cc(NCCCn2ccnc2)n2ncc(-c3ccc(Cl)cc3)c2n1 was read as Shiga inhibitor 83*, Pf growth 48h -29%, LASV entry inh inconclusive, CHX counter 40*, Pf growth 96h -56% and Marburg entry inh inconclusive.
`CC(=O)Nc1ccc(NC(=O)c2ccc(CN3CCc4ccccc4C3)cc2)cc1` gave Shiga inhibitor -8, Pf growth 48h inconclusive, LASV entry inh 11%, CHX counter -1, Pf growth 96h 9.3µM* and Marburg entry inh inconclusive.
For CCN(C(=O)Cc1ccc(NC2=NC3CS(=O)(=O)CC3S2)cc1)c1ccccc1 (stereo not drawn) the results were Shiga inhibitor -4, Pf growth 48h 25%, CHX counter 1 and Pf growth 96h inconclusive.
For O=C(NCC(=O)N(c1ccc2c(c1)OCCO2)C(C(=O)NC1CCCC1)c1ccco1)c1ccco1 (stereo not drawn) the results were Shiga inhibitor 9, Pf growth 48h inconclusive, LASV entry inh -8%, CHX counter 5, Pf growth 96h 0.83µM* and Marburg entry inh 19%.
